The list is not random: actives were taken first. Their share in the collection is about 3%.
ALOX12 inh – Primary qHTS assay for inhibitors of human arachidonate 12S-lipoxygenase (ALOX12): Round 2. purified 12hLO, xylenol orange hydroperoxide absorbance. Potency, µM (top dose mostly 108 µM), for inactives: at the highest dose activity change, negative = inhibition, hits mostly inhibitors. 1.1% of 580,000 active
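Hydroperoxide product was detected by ferrous iron/xylenol orange as the 573 to 405 nm absorbance ratio. Arachidonic acid at 40 uM (final) was turned over for 30 min at room temperature by 150 nM human 12hLO, pH 7.0 Hepes buffer, after 15 min compound preincubation.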
PLK1 PBD block – qHTS for Inhibitors of PLK1-PDB (polo-like kinase 1 - polo-box domain): Primary Screen. Potency, µM, without a hit: max response, negative = inhibition, most hits filed as inhibitors. Serine/threonine-protein kinase PLK1 (Homo sapiens), P53350. Plk1 PBD binding of FITC phosphopeptide, fluorescence polarization. 2.8% of 360,000 active; note: series mostly up to about 57 µM; nearly all actives have a fitted effect of over 65% in size
KAT2A inh – qHTS Assay for Inhibitors of GCN5L2; Histone acetyltransferase KAT2A (Homo sapiens), Q92830; GCN5L2 HAT assay, ThioGlo1 CoA-SH fluorescence; Potency, µM (series often up to 58.9 µM), inactives show top-dose activity change, negative = inhibition, usual class: inhibitors; 0.21% of 390,000 active
Target sequence (Q92830 whole entry, looked up): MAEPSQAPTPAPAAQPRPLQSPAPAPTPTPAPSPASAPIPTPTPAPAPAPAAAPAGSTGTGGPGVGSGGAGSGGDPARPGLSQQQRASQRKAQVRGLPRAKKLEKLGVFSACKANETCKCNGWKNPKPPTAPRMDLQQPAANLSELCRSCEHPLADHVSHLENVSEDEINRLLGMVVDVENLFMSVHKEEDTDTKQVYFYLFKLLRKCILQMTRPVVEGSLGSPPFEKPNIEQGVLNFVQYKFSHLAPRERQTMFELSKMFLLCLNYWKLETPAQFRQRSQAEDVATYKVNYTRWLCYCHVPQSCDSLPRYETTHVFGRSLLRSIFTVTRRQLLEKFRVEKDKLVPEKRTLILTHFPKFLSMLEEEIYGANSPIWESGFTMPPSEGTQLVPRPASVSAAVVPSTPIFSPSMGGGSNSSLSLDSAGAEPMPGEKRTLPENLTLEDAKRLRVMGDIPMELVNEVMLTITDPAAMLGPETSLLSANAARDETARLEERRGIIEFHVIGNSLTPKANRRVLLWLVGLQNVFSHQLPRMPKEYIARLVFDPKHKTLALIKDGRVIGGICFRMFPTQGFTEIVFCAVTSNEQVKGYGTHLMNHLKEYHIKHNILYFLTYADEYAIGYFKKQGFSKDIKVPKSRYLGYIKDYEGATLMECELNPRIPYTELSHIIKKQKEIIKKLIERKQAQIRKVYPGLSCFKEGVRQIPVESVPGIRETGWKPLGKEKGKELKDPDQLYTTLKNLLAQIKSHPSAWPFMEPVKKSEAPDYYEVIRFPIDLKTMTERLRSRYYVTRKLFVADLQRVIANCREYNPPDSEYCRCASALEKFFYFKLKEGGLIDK
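Fluorescence readout, Ex340nm/Em540nm: ThioGlo1 (50uM final) reacts with free CoA thiol released as 20nM GCN5L2 acetylates H3(1-25) peptide (75uM) using acetyl-CoA (70uM). Compound and enzyme sat 15 min beforehand; 20 min room-temperature reaction.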
VDR inhibitor – Inhibitors of the vitamin D receptor (VDR): qHTS | Vitamin D3 receptor (Homo sapiens), P11473 | VDR-SRC2-3 peptide fluorescence polarization, 2 h | Potency, µM, for inactives: max response, negative = inhibition, most hits filed as inhibitors | 0.93% of 400,000 active
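Fluorescence polarization assay measuring small-molecule disruption of VDR binding to the coregulator peptide SRC2-3. Compounds were pin-transferred (23 nl) into the reagent mix and incubated 2 h at room temperature before reading.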
* = called active by the depositor; ? = inconclusive; · = no result shown; ! = not active in a repeat; [ ] = another dose, or the depositor's remark. Calls come from the whole dose curve; as a rule, active = well fitted curve in the direction sought with a large enough effect; inconclusive = small, poorly fitted or top-dose-only effect, or another doubt; inactive = no such curve, though single readings can be large; an effect the other way counts as inactive or inconclusive. % is set by controls: 0 for no effect and ±100 for the full control effect; potency is the fitted concentration of half-maximal effect.

SMILES	ALOX12 inh	PLK1 PBD block	KAT2A inh	VDR inhibitor
CCCCCC1(C)NC(=S)N(c2ccccc2)N1 (stereo unspecified)	0.794µM*	-10.4%	?	?
CCOc1ccc(NC(=O)CC2C(=O)N(CC)C(=S)N2CCN2CCOCC2)cc1 (stereo unspecified)	-1.6%	26.7µM*	-0.2%	-23.7%
O=C(COc1ccc(Cl)cc1Cl)NC(=S)N1CCCc2ccccc21	?	26.7µM*	-0.4%	17.6%
Cc1ccc2c(C)c(CCC(=O)N3CCCCCC3)c(=O)oc2c1	41.1%	·	·	·
CCc1ccc2c(CN3CCc4cc(S(N)(=O)=O)ccc43)cc(=O)oc2c1	14.1µM*	·	·	·
Nc1n[nH]c2ccccc12	2.6%	-10.0%	-4.4%	-1.0%
C=CCC(C(=O)NC(C)c1ccccc1)C(=O)NC(C)c1ccccc1 (stereo unspecified)	-27.9%	26.7µM*	0.6%	-1.0%
CC1(C)CC(=O)c2cc(-c3nc(-c4ccc(F)cc4)cs3)c(=O)[nH]c2C1	50.1µM*	·	0.1%	6.8%
O=C(CC1Sc2ccc(C(F)(F)F)cc2NC1=O)NOC1CCCCO1 (stereo unspecified)	3.4%	·	·	·
O=C(NCc1nc(-c2ccccc2)no1)NC1CCCCC1	21.4%	·	·	·
O=C(CCN1C(=O)/C(=C/c2ccccc2Cl)SC1=S)Nc1ccccc1C(=O)O	?	23.8µM*	-21.3%	79.4µM*
C=CC(C1=CC(=O)C(OC)=CC1=O)c1ccc(O)cc1 (stereo unspecified)	·	·	12.5%	-18.2%
COc1ccc(-c2nn(-c3ccccc3)cc2/C=C2/SC(=S)N(CCC(=O)O)C2=O)cc1	?	21.2µM*	?	?
CC(C)(C)OC(=O)NCCCC1=CC2=CC(=O)C(C)(OC(=O)CCc3ccccc3)C(=O)C2=CO1 (stereo unspecified)	·	·	·	-2.8%
COc1ccc(C2NC(=S)N3C(c4ccc(OC)cc4)NC(=S)N23)cc1 (stereo unspecified)	?	8.44µM*	-19.3%	-12.9%
CCCc1noc(C(C)Sc2nc(C3CC3)nc3ccccc23)n1 (stereo unspecified)	17.5%	·	·	·
Cn1c(/C=C/c2ccccc2[N+](=O)[O-])nc2ccccc2c1=O	3.6%	-3.8%	-3.3%	-2.8%
Clc1ccc(-c2nnc3n2CCN(Cc2ccccc2)C3)cc1	-1.8%[6.33 µM]	·	·	·
Cc1ccc(S(=O)(=O)CC(=O)Nc2nnc(C(C)(C)C)s2)cc1	?	?	-0.5%	9.2%
CCOC(=O)c1sc(NC(=O)/C=C/c2ccc(F)cc2)nc1C	10.5%	21.2µM*	-1.6%	-12.6%
NC(=O)c1c(NC(=O)C2CCCO2)sc2c1CCCCC2 (stereo unspecified)	?	10.6µM*	-9.1%	?
O=C(NCCCn1ccnc1)/C(=C\c1ccc(Br)cc1)NC(=O)c1ccccc1	-6.3%	10.6µM*	-16.7%	?
CCC(C)NC(=S)Nc1cc(C)cc(C)c1 (stereo unspecified)	-17.5%	·	·	·
N#CC1(C(=O)NCc2cccc(NC(=O)C3CCCC3)c2)CCCC1	23.8%	·	·	·
COc1ccc(NC(=O)CCc2c[nH]c3ccccc23)cc1	-9.1%	·	·	·
SMILES	ALOX12 inh	PLK1 PBD block	KAT2A inh	VDR inhibitor
O=C1Nc2ccccc2CC12CCN(Cc1ccccc1)C2 (stereo unspecified)	2.5%[176 µM]	·	·	·
CCS(=O)(=O)Nc1ccc(C(=O)CC2(O)C(=O)Nc3ccc(Br)cc32)cc1 (stereo unspecified)	0.0%	21.2µM*	-0.7%	-13.8%
COc1ccc2nc3ccccc3[n+]([O-])c2c1	?	11.9µM*	·	-7.1%
O=C(/C=C/c1ccccc1)COC(=O)c1ccccc1	-1.7%	0.0%	·	10µM*
C=CCOc1cccc(NC(=O)CCc2ccccc2)c1	5.4%	·	·	·
O=C(NC1CC1)c1cc(=O)c2cc(Cl)ccc2o1	-6.2%	·	·	·
S=c1cnc2ccccc2[nH]1	?	11.9µM*	-15.6%	?
Cc1cc(NC(=O)CSc2nccn2-c2cccc(Cl)c2)on1	3.4%	·	·	·
CCOC(=O)C1CCCN(C2=NC(=O)/C(=C/c3ccc(O)c(OCC)c3)S2)C1 (stereo unspecified)	107.1%	42.6%	-17.1%	-1.3%
COc1cccc(/C=N/Nc2ccnc(=O)[nH]2)c1O	15.7%	1.4%	-2.0%	-9.7%
COc1ccc(NC(=O)CSCc2cc(=O)c3cccc(F)c3[nH]2)cc1	-3.4%	·	·	·
CCCCCCC1(C)NC(=S)N(c2ccccc2)N1 (stereo unspecified)	?	18.9µM*	?	?
O=C(Cc1ccc(Cl)cc1)N1CCC(c2n[nH]c(=O)n2Cc2ccc(F)cc2)CC1	14.1µM*	·	·	·
C=C(C)CNC(=S)N/N=C/c1ccsc1	-28.9%	·	·	·
COC(=O)c1c(C)cc(O)cc1O	-1.9%	0.5%	-8.3%	1.0%
CC(=O)N1c2ccc(S(=O)(=O)NC(CC(=O)O)c3ccc(Br)cc3)cc2CC1C (stereo unspecified)	18.3%	26.7µM*	0.8%	?
Fc1cccc(/C=C2\CCCC3=C2NC(=S)NC3c2cccc(F)c2)c1 (stereo unspecified)	?	?	-2.1%	79.4µM*
COc1ccc(-n2c(=O)c(-c3ccc(Cl)cc3)nc3cnc(N(C)C)nc32)cc1	11.2µM*	·	-2.6%	2.9%
CCNC(=O)NC(=O)C(C)Sc1nnc(-c2cccc(C)c2)n1CCOC (stereo unspecified)	-14.3%	·	·	·
CN(C)c1nc(-c2cccc(C#N)c2)nc2ccccc12	?	·	-15.0%	-26.9%
O=[N+]([O-])c1ccc2nc(-c3ccc(Cl)cc3)[nH]c2c1	20µM*	-19.5%	-4.3%	-13.8%
COC(=O)c1ccc(NS(=O)(=O)c2c(C)cc(C)cc2C)cc1	-8.7%	·	·	·
COc1ccc(/C=N/NC(=O)C(=O)/C=C2\NC3(CCCC3)Cc3ccccc32)cc1	-2.9%	-2.4%	-6.1%	-4.7%
COc1ccc(CC(=O)N2CCC(Oc3ccc(C(=O)N(C)C)cn3)CC2)cc1Cl	2.8%	·	·	·
COc1cc(C=c2c3ccccc3n3c2cc(-c2ccccc2)[n+]3C)cc(OC)c1OC	?	4.74µM*	·	-17.9%
SMILES	ALOX12 inh	PLK1 PBD block	KAT2A inh	VDR inhibitor
CC1(CCCCc2ccccc2)COc2ccc(C(=O)NCCN3CCOCC3)cc2N1 (stereo unspecified)	100µM*	·	·	·
CNC(=O)CNC(=O)c1ccc2[nH]c(C)c(C)c2c1	-0.4%	·	·	·
Cc1c(C(=O)O)cccc1-c1ccc(/C=N/n2cnnc2)o1	-9.2%	?	-2.2%	-9.4%
O=C(O)c1ccccc1Nc1ccc([N+](=O)[O-])cc1	-11.8%	-9.0%	-2.3%	-7.5%
CCOc1ccc(N/C(=C\C(=O)c2ccccc2)c2ccccc2)cc1	-13.7%	·	·	·
NC(=O)c1c(NC(NC(=O)c2ccco2)C(=O)c2ccc(Cl)cc2)sc2c1CCCC2 (stereo unspecified)	?	?	-8.6%	-18.7%
CC1CCCCC1NC(=O)COC(=O)c1c2c(nc3ccccc13)/C(=C\c1ccco1)CC2 (stereo unspecified)	15.8µM*	?	·	0.8%
O=C(O)COc1ccccc1/C=N/NC(=O)CNC(=O)c1ccc(F)cc1	-10.6%	8.44µM*	0.0%	?
C=C[C@@H](C1=CC(=O)C(OC)=C(OC)C1=O)c1ccccc1	?	·	·	3.98µM*
O=c1cc(-c2ccc(O)c(O)c2)oc2cc(O)cc(O)c12	10µM*!	-6.5%	-3.9%	-24.5%
